From PubChem BioAssay AID2012 (Sanford-Burnham Center for Chemical Genomics, 2009)
Hit rate of the full screen: of about 290,000 compounds, about 2,700 (0.93%) were called active. No rule for the calls is given here. The full list was thinned out, with actives kept by preference.

Biological target: Eukaryotic translation initiation factor 4H (Homo sapiens) (UniProt Q15056)
Experiment: eIF4H binding inhibition – biochemical, uHTS, fluorescence polarization, translation initiation inhibitor project, primary screen (AID 2012);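 also: calls also rest on retests at 20 µM and on dose response follow-up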
Details: eIF4H fluorescence polarization binding assay, stronger effect = higher value

| Structure (SMILES) | inhibition (at 35 µM) | inhibition (confirmation average, at 20 µM) [%] |
| --- | --- | --- |
| S=C(NCc1cccs1)Nc1ccc(Cl)cc1 | -10% (inactive) | – |
| CCOC(=O)C(C)Sc1nnc(CSc2nc3nc(C)cc(C)n3n2)o1 (stereo not drawn) | -7.5% (inactive) | – |
| Cc1cc2ccccc2n1CCNC(=O)COc1ccc2ccccc2c1 | 21% (inactive) | – |
| O=C(COC(=O)C12CC3CC(CC(C3)C1)C2)NCc1ccco1 | 50.9% (active) | 92.2 |
| COc1ccc(Cc2nnc(NC(=O)c3ccc(OC)cc3OC)s2)cc1 | 4.9% (inactive) | – |
| O=c1ccn(Cc2ccccc2Cl)cc1 | -2.8% (inactive) | – |
| Cc1ccc(NC(=O)Nc2cccnc2)cc1 | 2.1% (inactive) | – |
| COc1cc2c(cc1OC)C(C)N(S(=O)(=O)c1cnc(Cl)c(Cl)c1)CC2 (stereo not drawn) | 1.8% (inactive) | – |
| COc1ccc(-c2c(-c3ccc(OC)cc3O)nc(C)nc2C(F)(F)F)cc1 | -5.5% (inactive) | – |
| CS(=O)(=O)N1CCc2cc(C(=O)Nc3ccccc3Br)ccc21 | -0.6% (inactive) | – |
| COc1ccc(-c2csc(Nc3ccc(O)cc3)n2)cc1 | 9.7% (inactive) | – |
| Cc1cc2oc(=O)cc(CN(C)Cc3ccc(OC(F)F)cc3)c2cc1Cl | -2.2% (inactive) | – |
| CCCCOC(=O)c1[nH]c(C)c(C(=O)OC)c1C | 4.8% (inactive) | – |
| Cc1c(C)c(C)c2[nH]c(=S)[nH]c2c1C | -4.2% (inactive) | – |
| CCOc1ccc(Br)cc1S(=O)(=O)N1CCC(C(=O)O)CC1 | -7.6% (inactive) | – |
| S=C(NCc1ccc2c(c1)OCO2)NCc1ccco1 | -0.2% (inactive) | – |
| O=C(c1ccc[nH]c1=S)N1CCN(S(=O)(=O)c2ccc(Br)cc2Cl)CC1 | -10.2% (inactive) | – |
| CN(Cc1ccccc1)C(=O)c1ccc(NC2=NC3CS(=O)(=O)CC3S2)cc1 (stereo not drawn) | -7.2% (inactive) | – |
| COCCn1cnc2c1c(=O)n(CC(=O)NN)c(=O)n2Cc1ccccc1 | -8.7% (inactive) | – |
| O=C(COC(=O)CCC(=O)c1cccs1)NCc1ccco1 | 87% (active) | 63.4 |
| COc1ccc(Br)cc1/C=N/NC(=O)c1cccc(S(=O)(=O)N2CCOCC2)c1 | -3.8% (inactive) | – |
| O=c1nc(N/N=C/c2ccco2)cn[nH]1 | 76.3% (active) | 73.4 |
| CC1CN(C(=S)Nc2ccc(S(N)(=O)=O)cc2)CC(C)O1 (stereo not drawn) | 4.3% (inactive) | – |

| Structure (SMILES) | inhibition (at 35 µM) | inhibition (confirmation average, at 20 µM) [%] |
| --- | --- | --- |
| O=[N+]([O-])c1cc(Cl)cc(/C=N/NC(=S)Nc2cc(S(=O)(=O)N3CCOCC3)ccc2Cl)c1O | 89.6% (active) | – |
| Cc1cc(OC(C)C(=O)NC2CC(C)(C)NC(C)(C)C2)c2c(C)cc(=O)oc2c1 (stereo not drawn) | -0.9% (inactive) | – |
| CCCCc1nc2cc(C(=O)N3CCCCC3CCO)ccc2o1 (stereo not drawn) | -1.1% (inactive) | – |
| Cc1cc2ccccc2n1CCC(=O)O | 52.4% (active) | 80.5 |
| Cc1ccsc1-c1cc(C(=O)O)c2c(ccc3ccccc32)n1 | 30.1% (inactive) | – |
| Cc1cc(NC(=O)CCC(=O)N(CC(=O)NC2CCCC2)c2ccc(F)cc2)no1 | -1.3% (inactive) | – |
| COc1ccc(OCc2cc(C(=O)NCC3(C)COC3)no2)c(Cl)c1 | -2.3% (inactive) | – |
| Cc1ccc(-c2csc(N(Cc3ccco3)C(=O)c3cccs3)n2)cc1 | -15.6% (inactive) | – |
| CCCSc1nc(NCc2ccco2)c2c3c(sc2n1)COC(C)(CC)C3 (stereo not drawn) | 4.7% (inactive) | – |
| O=C(CCc1ccccc1)NNC(=O)COc1ccc(Cl)cc1 | 0.4% (inactive) | – |
| CC(C)n1c(COc2ccccc2)nc2ccccc21 | -1.5% (inactive) | – |
| COc1cccc(C(=O)Nc2nnc(S(=O)(=O)N3CCOCC3)s2)c1 | -15.7% (inactive) | – |
| CN1/C(=C\C(=O)c2oc3ccccc3c2N)C(C)(C)c2ccccc21 | -2.5% (inactive) | – |
| CCOc1ccc(N(C)S(=O)(=O)c2cnc[nH]2)cc1 | -1% (inactive) | – |
| c1ccc(C2=Nc3cccc4cccc(c34)N2)cc1 | -0.5% (inactive) | – |
| N#Cc1ccccc1CN1C(=O)S/C(=C/c2cccn2-c2cccc(C(=O)O)c2)C1=O | 81.6% (active) | 74.8 |
| O=C(CSc1ccc(-c2ccccn2)nn1)Nc1ccccc1 | -8.7% (inactive) | – |
| O=C(N/N=C\C1CC=CCC1)c1ccc(Br)o1 (stereo not drawn) | -1.2% (inactive) | – |
| Cc1ccc(C)c(S(=O)(=O)N2CCN(C(=O)Nc3ccccc3)CC2)c1 | 4.3% (inactive) | – |
| Cc1cc(=O)n2[nH]c(-c3sccc3-n3c(C)ccc3C)cc2n1 | 93.9% (active) | 97.8 |
| O=C(NCc1ccccn1)c1ccc2nc(-c3ccco3)c(-c3ccco3)nc2c1 | 97% (active) | – |
| Cc1ccc(NS(=O)(=O)c2ccc(C(C)(C)C)cc2)cn1 | -2.4% (inactive) | – |
| Cc1cc(C(=O)COC(=O)CNC(=O)c2ccc(F)cc2)c(C)n1Cc1ccco1 | 86.4% (inactive) | -10.3 |

| Structure (SMILES) | inhibition (at 35 µM) | inhibition (confirmation average, at 20 µM) [%] |
| --- | --- | --- |
| COc1ccc(C(=S)Nc2ccccc2)cc1 | -0.5% (inactive) | – |
| O=C(Nc1ccc(F)cc1)c1ccc(S(=O)(=O)NCc2cccnc2)cc1 | 10.1% (inactive) | – |
| CCN1CCN(CCNC(=O)c2ccc3c(c2)NC(=O)/C(=C\c2ccc(OC)c(OC)c2)S3)CC1 | 22.4% (inactive) | – |
| COc1ccc(C(=O)C2CCCN(C(=O)c3ccc(OC)o3)C2)c(C)c1 (stereo not drawn) | -2.6% (inactive) | – |
| Clc1c(OCCCn2ccnc2)ccc2ccccc12 | 1.6% (inactive) | – |
| CCCC(=O)C1CCN(Cc2ccccc2)CC1 | 7.7% (active) | 89.5 |
| Cc1ccc(NC(=O)c2ccc(Oc3ncccn3)cc2)cc1 | 0.1% (inactive) | – |
| Cc1ccc(OCc2cc(C(=O)N(C)CCn3ccnc3C)no2)cc1C | -8.6% (inactive) | – |
| O=C(c1cc(=O)c2ccccc2o1)N1CCN(c2ccccc2)CC1 | 1.2% (inactive) | – |
| COc1ccccc1C(=O)COC(=O)CNS(=O)(=O)c1ccc(NC(C)=O)cc1 | -9.9% (inactive) | – |
| CC(=O)N(CN1C(=O)C2C3C=CC(C3)C2C1=O)c1cccc(Cl)c1 (stereo not drawn) | -5.8% (active) | 61.4 |
| O=c1c(-c2cccc(Cl)c2)c[nH]n1-c1ccccc1 | 4.3% (inactive) | – |
| Cc1nc2nc(SCC(=O)NCc3ccco3)nn2c(C)c1Cc1ccccc1 | 3.5% (inactive) | – |
| COc1cccc(NC(=O)c2ccccc2N(Cc2ccccc2)S(C)(=O)=O)c1 | -8.4% (inactive) | – |
| COc1ccc(NC(=O)C2=CC(c3ccc(OC)c(OC)c3)=NS(=O)(=O)N2C)cc1 | 1.5% (inactive) | – |
| CCc1nc(N2CCN(C(C)=O)CC2)c2c3c(sc2n1)CCCC3 | -5.1% (inactive) | – |
| O=C1CCCC(O)=C1N=Nc1ccc(S(=O)(=O)N2CCOCC2)cc1 | 27.7% (inactive) | – |
| Cn1c(CCNS(=O)(=O)c2ccc(F)cc2)nnc1SCc1cccnc1 | -0.9% (inactive) | – |
| Cc1ccc(Cc2cnc(N)s2)o1 | 65.8% (active) | 93.7 |
| O=C(CNC(=O)C1COc2ccccc2O1)N/N=C/c1cc(Br)c(O)c(Br)c1 (stereo not drawn) | 7.4% (inactive) | – |
| CCCOc1ccc(/C=N/NC(=O)C2CC2)c(OCCC)c1 | -12.1% (inactive) | – |
| CCc1ccccc1S(=O)(=O)Cc1ccc(C(=O)NCCc2ccccc2)o1 | -13% (inactive) | – |
| CS(=O)(=O)c1ccc2c(c1)SC1=NC(=O)/C(=C/c3ccco3)C(=N)N12 | 93.9% (active) | – |

| Structure (SMILES) | inhibition (at 35 µM) | inhibition (confirmation average, at 20 µM) [%] |
| --- | --- | --- |
| COc1ccc(S(=O)(=O)N2CCOC2CNC(=O)C(=O)NCc2ccc(F)cc2)cc1 (stereo not drawn) | -9.2% (inactive) | – |
| O=C(CCc1nnc2ccc(NCc3ccco3)nn12)Nc1cc(F)ccc1F | 75.2% (active) | 75.7 |
| COc1ccccc1NC(=O)CSc1nnc(C)n1CC1CCCO1 (stereo not drawn) | -1.3% (inactive) | – |
| O=C(Nc1ccccc1)C1CCN(C(=O)c2ccc(Br)cc2)CC1 | -11% (inactive) | – |
| CC(=O)c1cccc(NC(=O)C2CCN(C(=O)c3ccccc3Cl)CC2)c1 | 3.5% (inactive) | – |
| CC(C)OC(=O)c1ccc(COc2ccc3ccc(=O)oc3c2)o1 | 1.1% (inactive) | – |
| COC(=O)c1ccc(COc2ccc(/C=C/C(=O)c3ccc(OC)c(CSCC(=O)O)c3)cc2OC)cc1 | 81% (active) | 68.7 |
| CCOC(=O)C(Cc1ccccc1)NC(=O)CCC(=O)c1ccc(OC)cc1 (stereo not drawn) | -3.3% (inactive) | – |
| Cc1cccn2c(=O)c3cc(C(=O)NCC4CCCO4)c(=N)n(Cc4ccc(F)cc4)c3nc12 (stereo not drawn) | -14.9% (inactive) | – |
| Cn1c(=O)n(Cc2ccco2)c(=N)c2c3c(sc21)CCCC3 | -14.4% (inactive) | – |
| CCC1S/C(=N/N=C/c2ccco2)NC1=O (stereo not drawn) | 9.4% (inactive) | – |
| Cc1c(OC(C)C(=O)N[C@@H](Cc2ccccc2)C(=O)O)ccc2c3c(c(=O)oc12)CCCC3 (stereo partly drawn) | 5.5% (inactive) | – |
| S=C(NCc1ccco1)Nc1ccc2c(c1)OCCO2 | -2.7% (active) | 51.4 |
| CCN(C(=O)COC(=O)c1cc(S(=O)(=O)N2CCc3ccccc32)ccc1OC)C1CCS(=O)(=O)C1 (stereo not drawn) | 3.9% (active) | 71.9 |
| Cc1ccc(NC(=O)C2CCN(S(=O)(=O)c3ccc4c(c3)NC(=O)CO4)CC2)cc1C | -7.3% (inactive) | – |
| Cc1cc(=O)oc(C)c1C(=O)Nc1cnc2ccccc2c1 | 78.6% (active) | – |
| Cc1ccc(S(=O)(=O)N2CCC(Oc3ccc(-n4cnnn4)cc3)CC2)cc1 | 1.6% (inactive) | – |
| O=C(c1ccc(S(=O)(=O)N2CCOCC2)cc1)N1CCN(c2ccccc2)CC1 | -4.2% (inactive) | – |
| O=S(=O)(c1ccc(F)cc1)N1CC=C(c2ccccc2)CC1 | -1.4% (inactive) | – |
| CN1CN(C)c2ccc([N+](=O)[O-])c3cccc1c23 | 2.5% (inactive) | – |
